Source: PubChem BioAssay (several laboratories)
Most compounds without a hit are left out; they make up all but 3.2% or so of the library.
14-3-3 Bad PPI – disrupts binding of bovine 14-3-3 zeta to phospho-Bad peptide. P63103. TR-FRET 14-3-3zeta/Dy647-pBad peptide displacement, 1 h. inhibition, % at 21.7 µM. 0.71% of 220,000 active. AID 781;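 active means inhibition above about 70%, limit read from the data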;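 further: 0% = full 14-3-3 plus peptide FRET controls and 100% = background without 14-3-3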
Target sequence (P63103 whole entry, looked up): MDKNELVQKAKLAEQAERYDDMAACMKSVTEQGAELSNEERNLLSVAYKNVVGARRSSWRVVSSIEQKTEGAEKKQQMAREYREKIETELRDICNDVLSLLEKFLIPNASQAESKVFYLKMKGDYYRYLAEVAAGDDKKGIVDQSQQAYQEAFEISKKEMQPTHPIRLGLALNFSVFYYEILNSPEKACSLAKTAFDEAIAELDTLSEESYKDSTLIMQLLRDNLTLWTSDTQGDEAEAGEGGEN
Mcl1-Noxa inh – disrupts binding of human Mcl-1 to Noxa peptide; Q07820; TR-FRET Mcl-1/Noxa peptide binding, 2 h; inhibition, % at 21.7 µM; 1.5% of 220,000 active; AID 1022;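 active means compounds that cut the protein-peptide binding signal by more than 50% relative to plate controls in a single-dose test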;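 further: His-tagged Mcl-1 with rhodamine Noxa BH3 peptide and terbium anti-His antibody; 0% = Mcl-1 plus Noxa peptide wells and 100% = peptide-only wells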
Target sequence (Q07820 whole entry, looked up): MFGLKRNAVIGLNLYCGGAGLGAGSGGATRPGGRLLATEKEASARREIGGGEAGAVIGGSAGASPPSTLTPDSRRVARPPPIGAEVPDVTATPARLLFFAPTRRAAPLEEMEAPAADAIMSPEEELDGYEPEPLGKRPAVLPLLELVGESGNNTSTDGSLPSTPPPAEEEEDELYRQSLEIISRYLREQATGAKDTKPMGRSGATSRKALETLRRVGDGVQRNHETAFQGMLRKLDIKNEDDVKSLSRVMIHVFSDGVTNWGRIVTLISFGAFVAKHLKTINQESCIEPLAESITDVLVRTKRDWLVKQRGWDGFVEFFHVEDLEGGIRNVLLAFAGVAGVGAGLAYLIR
Bim-Mcl-1 – inhibitors of Bim-Mcl-1 interaction, human; Q07820; Bead-based flow cytometry, Bim peptide-Mcl-1 binding; inhibition, % at 10 µM; 0.1% of 190,000 active; AID 1009; in the data active means inhibition above about 40%;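 further: 0% = no compound tracer wells and 100% = peptide blocker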
NCF1 inh – p47phox (human) inhibition. P14598. AID 1274. 0.53% of 220,000 active. inhibition, % at 24.7 µM. p47phox/p22phox peptide binding, fluorescence polarization, 2 h;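 active means inhibition above about 30%, limit read from the data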;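 further: 0% = p47phox with labelled peptide and 100% = labelled peptide alone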
Mcl1-Bid inh – disrupts binding of human Mcl-1 to Bid peptide; AID 1021; inhibition, % at 21.7 µM; 0.97% of 220,000 active; TR-FRET Mcl-1/Bid-Dy647 peptide binding, 1536-well; Q07820;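 active means compounds that cut the binding signal by more than half at the single screening dose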;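 further: His-tagged Mcl-1 with europium anti-His antibody binding Bid BH3 peptide; 0% = Mcl-1 plus peptide wells and 100% = peptide-only wells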
Active calls of the source: *; / = no result shown.

SMILES | 14-3-3 Bad PPI | Mcl1-Noxa inh | Bim-Mcl-1 | NCF1 inh | Mcl1-Bid inh
Nc1nc(CSc2nc3ccccc3s2)nc(Nc2ccccc2)n1 | 1 | 73* | -5 | -9 | 14
CCN(CC)S(=O)(=O)c1ccc(NC(=O)Nc2cccc(C(F)(F)F)c2)cc1 | -3 | 3 | 0 | -36 | 101*
Cc1ccc(OCCn2cc(/C=C3\C(=O)NN(c4ccccc4)C3=O)c3ccccc32)cc1 | -2 | 14 | -3 | 1 | 5
COC(=O)C1=C(C)N(Cc2ccco2)C(=O)/C1=C\c1ccc([N+](=O)[O-])cc1 | -12 | 16 | -5 | -44 | -26
Clc1ccc(-c2csc(N/N=C\c3cccnc3)n2)cc1 | 76* | 16 | -2 | 12 | -46
O=C(C/C=N\OCc1ccc([N+](=O)[O-])cc1)Nc1ccc(Cl)cc1 | -7 | 3 | -1 | 1 | -10
COc1cccc(CN2CCN(C(=O)c3cccc4ccccc34)CC2)c1OC | / | 15 | -1 | 11 | 11
Cc1ccc(/C=C/C(=O)Nc2ccncc2)o1 | -30 | 36 | -11 | 15 | -50
COc1ccc(C2(C)NC(=O)N(CC(=O)NCCC3=CCCCC3)C2=O)cc1OC (centres undefined) | 1 | 6 | -1 | -5 | 84*
O=C(Nc1ccc([N+](=O)[O-])cc1)Nc1nc(-c2ccc(Cl)s2)cs1 | 22 | 82* | -4 | -9 | 29
O=C(O)c1ccc(-n2c(=O)c3ccccc3c3ccccc3c2=O)cc1 | -4 | 0 | 0 | -7 | 7
Cc1ccc(S(=O)(=O)CCNC(=O)Cc2ccccc2)cc1 | 0 | -2 | -2 | 3 | 96*
Cc1ccc(-c2nnc(N(C)C(=O)C3CCCO3)s2)cn1 (centres undefined) | 75* | 13 | 0 | 2 | 7
O=[N+]([O-])c1cc(S(=O)(=O)Nc2ccc(Cl)cc2)ccc1N/N=C/c1ccncc1 | 23 | 52* | -2 | 7 | 26
c1ccc(-c2nc(NCc3ccco3)c3oc4ccccc4c3n2)cc1 | 73* | 30 | -3 | -52 | 18
C(#CCN1CCCC1)CC(c1ccccc1)c1ccccc1 | 4 | -4 | 1 | -4 | -13
CC1(C)COC(Cn2c3ccccc3c3ccccc32)O1 (centres undefined) | 3 | -7 | / | -5 | -22
O=C(O)C(Cc1c[nH]c2ccccc12)N1C(=O)C2C3c4ccccc4C(c4ccccc43)[C@@H]2C1=O (some centres undefined) | -10 | 4 | / | -14 | -26
Cc1cccc(N2CSC3=C(C#N)C(c4ccc(C)o4)CC(=O)N3C2)c1 (centres undefined) | 13 | 107* | -11 | -16 | 71*
N#C/C(=C/c1ccc(-c2ccccc2[N+](=O)[O-])o1)C(N)=O | -24 | 23 | 2 | -1 | -37
Cc1ccc(C)c(-n2c3nc(=O)n(C)c(=O)c-3cc3ccccc32)c1 | 31 | -13 | / | -7 | 24
O=Nc1c(O)[nH]c2ccc(F)cc12 | -2 | 19 | 3 | -3 | -37
Cc1occc1C(=O)N=Nc1c(O)[nH]c2ccc(Br)cc12 | 68 | 51* | 16 | 18 | 36
COc1ccc(C(=O)Nc2cccc(/C=C/c3nc4ccccc4c(=O)[nH]3)c2)cc1 | 41 | 57* | / | -9 | 43
N#CC(C#N)=c1ccc2c(c1)NC1(CCCCC1)N=2 | -41 | 17 | 2 | 132* | -76
SMILES | 14-3-3 Bad PPI | Mcl1-Noxa inh | Bim-Mcl-1 | NCF1 inh | Mcl1-Bid inh
Cc1nc2ccccc2[nH]c1=O | 7 | 12 | / | 5 | 59*
O=C(O)CCc1nc(-c2ccccc2)no1 | -7 | 24 | -1 | 7 | 8
O=C(CC(Nc1ccc(F)cc1)C(=O)OCC(=O)c1cccs1)c1ccccc1 (centres undefined) | -8 | 16 | -8 | 8 | -7
O=C(c1ccncc1)N1CCN(C(=O)c2cccs2)CC1 | -2 | 18 | -1 | -19 | 6
CCCCCC1CC(CC#CCN2CCOCC2)C(=O)O1 (centres undefined) | 38 | -1 | 0 | 4 | 51*
CCN(CC(=O)Nc1c(C(=O)OC)[nH]c2ccc(Cl)cc12)c1ccc2c(c1)OCO2 | 16 | 43 | 6 | 0 | 59*
COc1ccc(CN2C(=O)CSC2c2ccccn2)cc1 (centres undefined) | -12 | -79 | / | -6 | -50
CN1C2C=C3C(C#N)=C(N)C(C#N)(C#N)[C@@H](c4ccsc4)[C@@H]3C1CC2 (some centres undefined) | -22 | 10 | 53* | -2 | -17
Cc1ccc(NC(=O)CN(C)C(=O)c2nn(C)c(=O)c3ccccc23)cc1 | -5 | -5 | / | -14 | 0
Nc1c(Cl)ncnc1NCCc1ccc(O)cc1 | -1 | -5 | / | -1 | -62
CC1CC(C)CN(CCOc2ccc(Cl)cc2Cl)C1 (centres undefined) | 72* | 28 | -5 | -18 | 25
O=C(NC1CCCCC1)C(c1cccs1)N(C(=O)C(F)(F)F)c1ccccc1 (centres undefined) | -5 | 2 | -5 | 1 | 9
O=C(O)c1ccc(COc2ccc(Cl)cc2)o1 | 4 | 19 | -4 | 1 | -12
C/C(=N/NS(=O)(=O)c1ccc(Cl)cc1)c1cccc(NC(=O)c2ccc(Cl)cc2Cl)c1 | -6 | 16 | -1 | 31* | 0
Fc1ccc(-c2nnc(Cc3ccc(Cl)cc3)o2)cc1 | 0 | -10 | / | 0 | -8
Cc1cc(C(=O)N2CC(C)CC(C)C2)n(-c2ccccc2)n1 (centres undefined) | 10 | -10 | -1 | -8 | -7
COCC(=O)Nc1ccc(C(=O)Nc2ccccc2Cl)cc1 | -10 | -13 | -1 | 1 | 1
CCOC(=O)c1ccc(NC(=O)CSc2nc(C)cc(=O)[nH]2)cc1 | -4 | 85* | -1 | -9 | -4
O=C(NC1CCCC1)C1CCCN1S(=O)(=O)c1cccc2cccnc12 (centres undefined) | 4 | -1 | -1 | -10 | -22
Cc1ccc(NC(=S)N2CCN(c3ncccn3)CC2)c(C)c1 | 1 | -12 | -8 | -5 | -42
O=C(Nc1cc2c(oc1=O)CCCC2=O)c1ccc(Cl)cc1 | -1 | 57* | -1 | -8 | -66
Cc1cc(C)cc(N=Cc2[nH]c3ccc(Br)c(Cl)c3c2O)c1 | 4 | 52* | -5 | -17 | -15
CCOC(=O)c1[nH]c2ccc(OCC)cc2c1CCCN1C(=O)c2ccccc2C1=O | -2 | 3 | -2 | -12 | -7
CCOC(=O)C1=C(O)/C(=C\c2ccc(CNS(=O)(=O)c3ccc(Br)cc3)o2)N=C1C | -9 | 57* | -1 | -14 | -65
COC(=O)c1cc2sc(Cl)cc2n1CC(=O)Nc1cccc(SC)c1 | -2 | -7 | 0 | -24 | 96*
Cc1ccc(CNC(=O)C(NS(=O)(=O)c2ccc3nc(C)sc3c2)C(C)C)cc1 (centres undefined) | 1 | -3 | 0 | 0 | -13
Cc1ccc(S(=O)(=O)/N=C(/c2ccc(F)cc2)N2CCCCC2)cc1 | 8 | -35 | 13 | -3 | -9
